Records with an inconclusive call do not appear. Active and inactive are the calls of the source. Rule for the calls: active = hit-call score of the fitted dose curve at least 0.9, where 1 is the maximum; inconclusive = response in the unintended direction; inactive = score below 0.9.
Experiments:
[1] = ATG_M_06_XSP2: Attagene TRANS-FACTORIAL Multi-Species (XSP2) HepG2 Assay for M06 Transcription Factor (Internal Marker) (AID 2283811);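 note: hits are increases in signal above the DMSO baseline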
Method: ATG_XSP2_multi-species_TRANS is a cell-based, multiplexed assay created by modifying the existing Attagene TRANS-FACTORIAL system to include a panel of nuclear receptors from some or all the following species: human (Homo sapiens), mouse (Mus musculus), frog (Xenopus laevis), zebrafish (Danio rerio), chicken (Gallus gallus), and turtle (Chrysemys picta). The ECOTOX-FACTORIAL format uses HepG2, a human liver cell line, with measurements taken at 24 hours after chemical dosing in a 24-well plate. Xsp2 included 3 nM 6-alpha-fluorotestosterone and 1.5 nM norgestrel to stimulate the androgen receptor.ATG_M_06_XSP2 is one of 29 assay components measured or calculated from the ATG_XSP2_multi-species_TRANS assay. It is designed to make measurements of mRNA induction, a form of inducible reporter, as detected with fluorescence intensity signals by Reverse transcription polymerase chain reaction (RT-PCR) and Capillary electrophoresis technology.This assay endpoint, ATG_M_06_XSP2, was analyzed in the positive analysis fitting direction relative to DMSO as the negative control and baseline of activity. […] Furthermore, this assay endpoint can be referred to as a secondary readout, because this assay has produced multiple assay endpoints where this one serves a background control function. […]

[2] = system: turtle Estrogen Receptor (ERa), gene 101933533; assay: ATG_trERa_XSP2: Attagene TRANS-FACTORIAL Multi-Species (XSP2) HepG2 Assay for turtle Estrogen Receptor (ERa) (AID 2283812);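 note: human HepG2 liver cells transiently expressing turtle ERa-Gal4 chimeric receptor; actives raise reporter signal above DMSO so AC50 reflects agonist activity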
Method in brief: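 HepG2 cells transiently transfected with GAL4-UAS reporter units expressing turtle ERa-Gal4 chimera. Reporter mRNA measured after 24 h dosing by RT-PCR, fluorescent labelling and capillary electrophoresis; gain of signal fitted versus DMSO.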

[3] = biological target: Estrogen receptor beta (Homo sapiens) (UniProt Q92731); assay: ATG_hERb_XSP2: Attagene TRANS-FACTORIAL Multi-Species (XSP2) HepG2 Assay for human Estrogen Receptor (ERb) (AID 2283813);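 note: actives raise reporter mRNA above DMSO so AC50 reflects agonist induction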
Sequence of Estrogen receptor beta (Homo sapiens) (Q92731 whole entry, looked up, the tested form may be a part): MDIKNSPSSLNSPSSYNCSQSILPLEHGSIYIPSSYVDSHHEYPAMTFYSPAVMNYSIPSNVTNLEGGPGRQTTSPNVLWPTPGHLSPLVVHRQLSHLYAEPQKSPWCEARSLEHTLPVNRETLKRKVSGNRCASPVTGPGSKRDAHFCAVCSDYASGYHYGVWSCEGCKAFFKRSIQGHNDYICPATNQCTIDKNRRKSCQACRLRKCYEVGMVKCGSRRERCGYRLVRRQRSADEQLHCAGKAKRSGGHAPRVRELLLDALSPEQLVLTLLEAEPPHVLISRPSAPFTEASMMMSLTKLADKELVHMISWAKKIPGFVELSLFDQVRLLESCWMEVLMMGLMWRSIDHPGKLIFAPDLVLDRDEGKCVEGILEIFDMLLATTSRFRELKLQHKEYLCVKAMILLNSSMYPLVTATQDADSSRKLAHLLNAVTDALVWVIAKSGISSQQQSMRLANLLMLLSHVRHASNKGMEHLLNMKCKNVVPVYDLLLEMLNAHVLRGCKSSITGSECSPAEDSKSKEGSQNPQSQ
Method in brief: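 HepG2 cells transiently transfected with GAL4-UAS reporter units and chimeric human ERb-Gal4, 24 h exposure. Reporter mRNA quantified by RT-PCR with FAM labelling, HpaI digestion and capillary electrophoresis; gain of signal versus DMSO.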

[4] = biological target: GAL4 Transcription Factor (Internal Marker), GAL4 (gene 855828) (UniProt P04386); assay: ATG_GAL4_XSP2: Attagene TRANS-FACTORIAL Multi-Species (XSP2) HepG2 Assay for GAL4 Transcription Factor (Internal Marker) (AID 2283814);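 note: GAL4 reporter mRNA background control in MRTU transfected cells not a receptor target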
Sequence of GAL4 Transcription Factor (Internal Marker), GAL4 (gene 855828) (P04386 whole entry, looked up, the tested form may be a part): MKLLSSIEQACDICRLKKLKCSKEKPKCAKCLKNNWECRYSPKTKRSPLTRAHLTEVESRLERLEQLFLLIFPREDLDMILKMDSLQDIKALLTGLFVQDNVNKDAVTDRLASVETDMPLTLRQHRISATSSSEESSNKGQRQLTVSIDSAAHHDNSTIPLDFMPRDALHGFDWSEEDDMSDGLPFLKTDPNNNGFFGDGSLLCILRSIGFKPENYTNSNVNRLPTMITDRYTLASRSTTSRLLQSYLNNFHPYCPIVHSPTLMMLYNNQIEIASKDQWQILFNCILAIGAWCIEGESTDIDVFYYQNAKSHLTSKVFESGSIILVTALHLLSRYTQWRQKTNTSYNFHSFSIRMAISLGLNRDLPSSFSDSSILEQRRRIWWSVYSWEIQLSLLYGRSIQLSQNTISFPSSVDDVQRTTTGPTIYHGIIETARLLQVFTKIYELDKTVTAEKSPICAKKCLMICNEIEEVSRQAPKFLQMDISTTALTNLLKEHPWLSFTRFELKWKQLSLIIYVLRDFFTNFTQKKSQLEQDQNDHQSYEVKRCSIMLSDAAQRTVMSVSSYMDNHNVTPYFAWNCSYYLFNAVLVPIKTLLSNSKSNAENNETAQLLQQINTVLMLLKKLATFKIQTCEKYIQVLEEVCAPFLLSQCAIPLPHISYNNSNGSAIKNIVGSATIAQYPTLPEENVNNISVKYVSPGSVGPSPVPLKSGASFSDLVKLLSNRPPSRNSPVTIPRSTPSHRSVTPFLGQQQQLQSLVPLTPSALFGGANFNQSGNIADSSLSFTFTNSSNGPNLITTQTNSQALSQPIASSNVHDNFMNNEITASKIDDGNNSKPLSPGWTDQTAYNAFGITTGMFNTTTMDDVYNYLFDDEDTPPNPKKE
Method in brief: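 HepG2 cells transiently transfected with GAL4-UAS reporter units, stimulated with 3 nM 6-alpha-fluorotestosterone plus 1.5 nM norgestrel, dosed 24 h. Reporter mRNA by RT-PCR/capillary electrophoresis; gain-of-signal fit versus DMSO, background control.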

[5] = biological target: chicken Estrogen Receptor (ERa), ESR1 (gene 396099) (UniProt P06212); assay: ATG_chERa_XSP2: Attagene TRANS-FACTORIAL Multi-Species (XSP2) HepG2 Assay for chicken Estrogen Receptor (ERa) (AID 2283817);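 note: actives raise reporter signal above DMSO so AC50 reflects ER activation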
Sequence of chicken Estrogen Receptor (ERa), ESR1 (gene 396099) (P06212 whole entry, looked up, the tested form may be a part): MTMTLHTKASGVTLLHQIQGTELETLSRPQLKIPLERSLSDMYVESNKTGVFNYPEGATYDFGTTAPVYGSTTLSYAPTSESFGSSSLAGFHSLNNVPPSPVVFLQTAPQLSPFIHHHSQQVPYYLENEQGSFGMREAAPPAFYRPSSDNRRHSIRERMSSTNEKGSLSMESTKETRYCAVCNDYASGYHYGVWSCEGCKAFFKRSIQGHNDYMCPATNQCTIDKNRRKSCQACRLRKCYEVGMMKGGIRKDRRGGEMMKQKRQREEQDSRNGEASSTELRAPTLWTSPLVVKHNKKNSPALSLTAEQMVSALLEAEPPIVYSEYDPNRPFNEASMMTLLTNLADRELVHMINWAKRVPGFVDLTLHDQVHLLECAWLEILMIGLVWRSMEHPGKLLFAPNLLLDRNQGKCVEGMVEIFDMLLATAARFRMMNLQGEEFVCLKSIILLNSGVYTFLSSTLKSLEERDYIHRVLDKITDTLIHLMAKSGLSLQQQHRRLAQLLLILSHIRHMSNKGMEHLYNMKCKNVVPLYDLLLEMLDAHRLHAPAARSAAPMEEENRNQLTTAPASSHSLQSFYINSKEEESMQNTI
Method in brief: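 HepG2 cells transiently transfected with multiplexed GAL4-UAS reporter units expressing chimeric chicken ERa-Gal4; 24 h compound exposure. Reporter mRNA measured by RT-PCR with 6-FAM labelling, HpaI digestion and capillary electrophoresis; gain-of-signal fitted versus DMSO.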

[6] = system: zebrafish Estrogen Receptor (ER2a), gene 317734; assay: ATG_zfER2a_XSP2: Attagene TRANS-FACTORIAL Multi-Species (XSP2) HepG2 Assay for zebrafish Estrogen Receptor (ER2a) (AID 2283818);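 note: hits raise reporter mRNA so AC50 reflects activation of zebrafish ER2a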
Method in brief: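 HepG2 cells transiently transfected with GAL4-UAS reporter units and chimeric zebrafish ER2a-Gal4, exposed 24 h; medium contains 3 nM 6-alpha-fluorotestosterone and 1.5 nM norgestrel. Reporter mRNA quantified by RT-PCR, HpaI digestion, capillary electrophoresis; gain versus DMSO.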

[7] = system: frog Estrogen Receptor (ER), gene 398734; assay: ATG_frER1_XSP2: Attagene TRANS-FACTORIAL Multi-Species (XSP2) HepG2 Assay for frog Estrogen Receptor (ER) (AID 2283821);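 note: hits raise reporter mRNA above DMSO baseline so potency means agonist or activator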
Method in brief: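 HepG2, transient MRTU transfection, chimeric NR-GAL4/UAS reporters; 24 h compound exposure, 24-well. Readout: reporter mRNA via RT-PCR + capillary electrophoresis, fluorescence. Positive fit vs DMSO baseline.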

[8] = system: zebrafish Estrogen Receptor (ER2b), gene 317733; assay: ATG_zfER2b_XSP2: Attagene TRANS-FACTORIAL Multi-Species (XSP2) HepG2 Assay for zebrafish Estrogen Receptor (ER2b) (AID 2283823);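 note: fitted upward as reporter gain over DMSO so potency reflects activation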
Method in brief: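 HepG2 human liver cells transiently transfected with multiplexed GAL4-UAS reporter units expressing chimeric NR-Gal4 proteins; compounds dosed for 24 h. Reporter mRNA quantified by RT-PCR, 6-FAM labelling and capillary electrophoresis; gain-of-signal fitted against DMSO baseline.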

[9] = system: frog Estrogen Receptor (ER2), gene 100174814; assay: ATG_frER2_XSP2: Attagene TRANS-FACTORIAL Multi-Species (XSP2) HepG2 Assay for frog Estrogen Receptor (ER2) (AID 2283828)
Method in brief: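 Human liver HepG2, transient MRTU transfection (TRANS format, exogenous NR–Gal4). 24 h cpd exposure. Total RNA → RT → PCR → FAM label → HpaI cut → CE. Positive direction vs DMSO.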

[10] = biological target: Peroxisome proliferator-activated receptor gamma (Homo sapiens) (UniProt P37231); assay: ATG_hPPARg_XSP2: Attagene TRANS-FACTORIAL Multi-Species (XSP2) HepG2 Assay for human Peroxisome Proliferator-activated Receptor gamma (PPARg) (AID 2283829);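 note: actives raise reporter mRNA above DMSO so AC50 reflects PPARg activation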
Sequence of Peroxisome proliferator-activated receptor gamma (Homo sapiens) (P37231 whole entry, looked up, the tested form may be a part): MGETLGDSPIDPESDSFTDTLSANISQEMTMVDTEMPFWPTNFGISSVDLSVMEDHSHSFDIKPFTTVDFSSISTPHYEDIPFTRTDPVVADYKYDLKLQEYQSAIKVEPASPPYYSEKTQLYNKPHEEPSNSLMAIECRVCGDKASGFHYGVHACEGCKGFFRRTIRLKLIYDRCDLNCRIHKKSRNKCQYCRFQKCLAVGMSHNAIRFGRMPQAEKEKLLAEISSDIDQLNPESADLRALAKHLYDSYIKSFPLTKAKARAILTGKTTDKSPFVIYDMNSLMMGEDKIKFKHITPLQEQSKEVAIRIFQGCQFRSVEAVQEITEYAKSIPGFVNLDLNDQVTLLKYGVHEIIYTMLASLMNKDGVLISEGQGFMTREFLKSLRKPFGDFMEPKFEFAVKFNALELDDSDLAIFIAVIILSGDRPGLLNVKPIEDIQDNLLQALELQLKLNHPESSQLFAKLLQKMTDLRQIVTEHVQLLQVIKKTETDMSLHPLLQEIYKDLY
Method in brief: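 Reporter transcripts were measured by RT-PCR, fluorescent labeling, HpaI digestion and capillary electrophoresis, relative to DMSO, 24 h post-dosing. Transiently transfected HepG2 expressed NR-Gal4 chimeras regulating GAL4-UAS reporters; medium contained 3 nM 6-alpha-fluorotestosterone plus 1.5 nM norgestrel.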

Measured: AC50

C[C@]12CC[C@@H]3c4ccc(O)cc4CC[C@H]3[C@@H]1C[C@@H](O)[C@@H]2O
inactive: [1] | [4] | [7] | [9] | [10]
active: [2] 30.6 nM | [3] 10.2 nM | [5] 72.5 nM | [6] 100 nM | [8] 30.8 nM
